The list is not random: actives were taken first. Their share in the collection is about 2.9%.
IP6K1 inhibitor: inhibitors of human IP6K1. activity change, % (series mostly up to about 58 µM). IP6K1 kinase, ADP-Glo luminescence, 2 h; stronger effect = lower value. AID 1645851. actives 0.81% (n = 140,000). Q92551; in the data active = activity change below about -25%; note: % is set by controls: 0 for no effect and ±100 for the full control effect
Target sequence (Q92551 whole entry, looked up): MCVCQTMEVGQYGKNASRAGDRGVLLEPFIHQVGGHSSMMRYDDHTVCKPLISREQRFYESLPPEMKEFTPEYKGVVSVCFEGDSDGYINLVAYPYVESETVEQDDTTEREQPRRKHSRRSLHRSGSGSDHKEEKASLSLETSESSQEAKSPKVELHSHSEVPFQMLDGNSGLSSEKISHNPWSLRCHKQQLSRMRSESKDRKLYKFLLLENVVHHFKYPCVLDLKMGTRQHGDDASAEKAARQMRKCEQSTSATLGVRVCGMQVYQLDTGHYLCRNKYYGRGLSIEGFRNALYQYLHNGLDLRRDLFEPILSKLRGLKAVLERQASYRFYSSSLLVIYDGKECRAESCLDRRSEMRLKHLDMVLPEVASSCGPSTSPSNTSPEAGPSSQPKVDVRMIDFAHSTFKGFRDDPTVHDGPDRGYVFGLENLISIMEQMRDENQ
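ADP-Glo luminescence measures ADP made by human IP6K1 during a 2 h RT reaction with ATP/IP6 (mix at 1.3 mM/130 uM); top library doses 57.5 and 19.1 uM final.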
HEK293 viab: counter-screen for SNCA expression inhibitors: cell viability | HEK-293-SNCA-luc viability, GF-AFC fluorescence, 24 h | Potency, µM (highest dose often 57.1 µM), for the others: at the highest dose activity change, negative = cytotoxicity, most hits filed as cytotoxic | actives 0.12% (n = 150,000);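 note: potency is the fitted concentration of half-maximal effect; 0% = DMSO-treated cells and -100% = medium-only wells without cells; nearly all actives have a fitted effect of over 30% in size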
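HEK-293-SNCA-luc cells (1500/well) plated 24 h, then exposed 24 h to a dilution series; GF-AFC added 30 min at 37C, fluorescence 405/540 nm; normalised to medium-only and DMSO wells, Hill fit.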
SNCA expr inhib: SNCA gene expression inhibition | HEK-293 SNCA-luciferase knock-in, luminescence, 24 h | AID 1671194 | Potency, µM (highest dose often 57.2 µM), without a hit: top-dose activity change, negative = inhibition, actives largely listed as inhibitors | actives 0.17% (n = 140,000);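 note: potency is the fitted concentration of half-maximal effect; plate controls were DMSO cells for no effect and cell-free wells for full effect; nearly all actives have a fitted effect of over 45% in size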
KDM5B inh: blocks human KDM5B histone demethylase activity. Potency, µM (highest dose often 57.7 µM), hits mostly inhibitors. Q9UGL1. actives 2.6% (n = 220,000). AID 1347165. KDM5B demethylase, FDH-coupled NADH fluorescence (FDH is formaldehyde dehydrogenase); note: potency is the fitted concentration of half-maximal effect; 0% is about no effect; nearly all actives have a fitted effect of over 70% in size
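qHTS format, multiple compound concentrations. Buffer 50 mM HEPES pH 7.5/0.01% Tween-20; 200 nM KDM5BΔAP final; 10 min compound preincubation; substrate-mix levels 12.5 µM peptide, 25 µM α-KG, 0.25 mM NAD⁺; 30 min RT; ΔRFU.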
Starred values were filed as active, the others as inactive; i = inactive; ? = inconclusive; nt = no result given; [ ] = dose if it differs, or a comment. Unless noted, calls come from the whole dose curve; as a rule, active = well fitted curve in the direction sought with a large enough effect; inconclusive = small, poorly fitted or top-dose-only effect, or another doubt; inactive = no such curve, though single readings can be large; an effect the other way counts as inactive or inconclusive.

SMILES	IP6K1 inhibitor	HEK293 viab	SNCA expr inhib	KDM5B inh
COc1ccc(Cn2c(C)c3c(=O)n(-c4ccc(Cl)cc4)[nH]c3cc2=O)cc1	nt	nt	nt	i
CNC(=O)c1cccc2c1CCN2C(=O)Nc1ccc(F)cc1	-5	-5%	?	i
CN(C)C(=O)C1(c2cccc(Br)c2)CC1	nt	nt	nt	i
C=C(C)CNc1ccc(C(=O)NCCC2CCCCN2C)cn1 (centres undefined)	3	-5%	-12%	?
CCOC(=O)c1cccc(NC(=O)N2CC[C@@H](CC(=O)Nc3ccccc3)[C@@H](CC)C2)c1	8	-6%	3%	i
COc1cc(OC)c(C(=O)N2CCCC[C@H](N(C)C)C2)cc1OC	-10	-3%	10%	i
NC(=O)C1CCN(c2cc(-c3noc([C@@H]4CCCN4Cc4ccncc4)n3)ccn2)CC1	7	-3%[87.6 µM]	6%[87.6 µM]	32µM*
N#Cc1ccc(CNC(=O)[C@@H]2Cc3nc[nH]c3CN2C(=O)NC2CCCCC2)cc1	6	-9%[87.6 µM]	-17%[87.6 µM]	i
CC(C)CNC(=O)Cn1ccc2c(Cl)cccc21	nt	nt	nt	i
CCOC(=O)c1ccc(NC(=O)c2nsc3ccccc23)cc1	-24	-30%	-9%	?
Cc1cn2nc(C(=O)Nc3ccc(F)cc3)cc2c(N(C)Cc2ccccc2)n1	15	-12%	8%	25µM*
O=C(Nc1ccccc1)c1nc2c(o1)CCN(Cc1ccc(F)c(Cl)c1)CC2	-12	-29%[87.6 µM]	76%[87.6 µM]	28µM*
O=[S+]([O-])(c1ccc(Cl)cc1)c1nnn2c1nc(NCc1ccncc1)c1ccccc12	-2	8%	35%	89µM*
N#Cc1ccc(CN2C[C@@H]3OCC(=O)N(CC(N)=O)[C@@H]3C2)cc1	-5	-2%[87.6 µM]	-23%[87.6 µM]	35µM*
CC(C)C(=O)N1CCC2(CC1)CN(c1ccccc1)C2=O	32	11%	6%	i
COCCNC(=O)[C@@H]1CCC[C@@H](NC(=O)c2ccno2)CN(C)C(=O)C1	6	6%[87.6 µM]	10%[87.6 µM]	i
C=C(C)C(=O)OC1CC2(C)OC(=CC2=O)C(=C)CC2OC(=O)C(=C)C12 (centres undefined)	-11	12µM*	nt	nt
CCCNC(=O)N1CC[C@@H](CC(=O)O)[C@@H](CC2=NCCc3cc(F)ccc32)C1	2	0%[87.6 µM]	2%[87.6 µM]	32µM*
COc1cccc(CC(=O)N2CCC3(CC2)CC(Cc2nc(-c4cccnc4)no2)CCO3)c1 (centres undefined)	-8	1%	-23%	i
Cc1ccc(/C=C/c2nc3ccccc3n2S(=O)(=O)c2cccc(Cl)c2)cc1	-51*	-13%	?	?
CC(C)c1ccc(S(=O)(=O)c2nnn3c2nc(N2CCCCC2)c2ccccc23)cc1	10	1%	-26%	89µM*
CN1CCOc2c(C(=O)NCCC(N)=O)cc(-c3ccccc3OC(F)(F)F)cc21	-14	-11%[87.6 µM]	-9%[87.6 µM]	40µM*
COc1ccccc1-c1nnc2ccc(SCc3ccco3)nn12	nt	nt	nt	i
CNC(=O)c1cc(-c2ccccc2F)cc2c1OCCN2Cc1cccnc1	-6	?	-6%[87.6 µM]	40µM*
COc1ccc2c(c1)CCN=C2C[C@H]1CN(C(=O)NC2CCCCC2)CC[C@H]1CC(=O)O	9	1%	-13%	?
SMILES	IP6K1 inhibitor	HEK293 viab	SNCA expr inhib	KDM5B inh
Cc1ccc(-c2ccc3nnc(CNC(=O)c4cc(F)ccc4Cl)n3n2)cc1	-14	-6%	1%	13µM*
CC(C)c1noc(-c2cccn3c(CNC(=O)c4cc(F)ccc4F)nnc23)n1	12	1%	-19%	25µM*
COC(=O)c1cc(NCc2ccccc2)ccc1N1CCOCC1	nt	nt	nt	i
O=C(NC1CCN(c2cc(-c3cccs3)[nH]n2)C1)c1ccc(F)cc1F (centres undefined)	-4	-12%	-14%	?
OCC1CN(c2ncccn2)CC12CCN(C1CCSCC1)CC2 (centres undefined)	15	8%	-1%	32µM*
COc1ccc(OC)c(N2CC(O)=C(c3nc4ccccc4n3C)C2=N)c1	nt	nt	nt	i
O=C1c2cnc(-c3ccccc3OCc3ccccc3)nc2OCCN1CC1CC1	15	-17%[87.6 µM]	15%[87.6 µM]	32µM*
CN(c1ccccc1)c1ccc2c(n1)CN(Cc1ccccc1)C(=O)CO2	-5	1%[87.6 µM]	6%[87.6 µM]	35µM*
CN1CCN(c2ccc(NC(=O)c3cc(F)cc(F)c3)nc2)CC1	nt	nt	nt	i
Cn1cc(-c2cnc(Nc3ccncc3)c3c2CCO3)cn1	-7	2%[87.6 µM]	8%[87.6 µM]	35µM*
COCC(=O)N[C@H]1CO[C@H]2[C@@H]1OC[C@@H]2Nc1nccc(-c2cccc(C#N)c2)n1	-11	2%[87.6 µM]	2%[87.6 µM]	?
C[S+](=O)([O-])NCc1nnc2n1C(C(=O)NCc1ccccc1)CC2 (centres undefined)	11	0%[12.5 µM]	-3%[87.6 µM]	nt
CC(O)c1cc2n(n1)CCN(C(=O)Cn1nnc(-c3ccc(F)cc3)n1)C2 (centres undefined)	13	0%	17%	i
O=C(O)c1cc2cn(C3CCCC3)cc2s1	1	7%	23%	16µM*
COc1ccccc1-c1nc2cnccn2c1NCCC(=O)Nc1cc(F)ccc1F	30	?	-1%	28µM*
O=C1[C@H](Cc2ccc(O)cc2)N2C(=O)CCN(C(=O)NCc3ccccc3)[C@H]2CN1Cc1cccc2ccccc12	nt	24µM*	?	nt
CC1=C[C@@H](CNC(=O)CC(C)(C)C)[C@H](C(C)C)C[C@H]1CC(=O)NCc1cccnc1	-1	-12%[87.6 µM]	-25%[87.6 µM]	i
Cc1nc(C(C)C)ncc1C(=O)N1CCC2(CCCN(C)C2=O)C1 (centres undefined)	23	13%	-15%	i
Cc1ccc(CCNC(=O)c2cc(-c3ccncc3)nc3ccccc23)cc1	nt	nt	nt	i
CO[C@@H]1COCC[C@H]1NC1CCN(c2ncc3ccc(F)cc3n2)CC1	6	-9%	28%	28µM*
CC[n+]1c(/C=C/C=C2/N(C)c3ccccc3C2(C)C)sc2ccccc21	nt	10µM*	?	nt
COc1ccccc1N1CCCc2ncc(C(=O)Nc3cccnc3)cc21	1	9%[87.6 µM]	-22%[87.6 µM]	i
N#Cc1ccc(-c2c(-c3ccccc3)ncn2CCNc2cccnc2)cc1	13	-3%	33%	28µM*
O=C(Nc1ccccc1)c1ccc2c(c1)OCCN(c1ccccc1)C2	1	-26%[87.6 µM]	77%[87.6 µM]	28µM*
COc1ccc(C(=O)NCc2nnc3ccc(-c4ccc(Cl)cc4)nn23)c(OC)c1	19	-3%	2%	i
COCCN1CCOc2nc(-c3cc(F)ccc3OC)ncc2C1=O	-11	3%[87.6 µM]	9%[87.6 µM]	32µM*
FC(F)(F)C1CN(c2ccc3cc(Cl)ccc3n2)CCO1 (centres undefined)	-6	3%	40%	14µM*

From PubChem BioAssay
